In PubChem BioAssay AID1021 (Emory University Molecular Libraries Screening Center, 2008):
About 2,100 (0.95%) of roughly 220,000 compounds were called active. This excerpt belongs to a sample that is enriched for actives. A number with no mark means an inactive call.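 The calls were made as follows: active = compounds that cut the binding signal by more than half at the single screening dose; inactive = the rest.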

Target: Induced myeloid leukemia cell differentiation protein Mcl-1 (Homo sapiens) (UniProt Q07820)
Sequence (Q07820 whole entry, looked up): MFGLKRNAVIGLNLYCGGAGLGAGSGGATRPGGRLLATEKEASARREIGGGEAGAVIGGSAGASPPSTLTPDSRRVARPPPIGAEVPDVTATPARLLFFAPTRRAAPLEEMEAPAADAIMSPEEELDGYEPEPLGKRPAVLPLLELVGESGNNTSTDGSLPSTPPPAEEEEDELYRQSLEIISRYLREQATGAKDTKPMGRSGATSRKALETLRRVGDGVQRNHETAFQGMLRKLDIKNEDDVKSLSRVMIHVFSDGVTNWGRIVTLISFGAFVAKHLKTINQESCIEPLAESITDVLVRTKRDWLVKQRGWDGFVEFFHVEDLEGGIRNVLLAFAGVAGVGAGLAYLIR
Assay: disruptors of Mcl-1 and Bid BH3 peptide – biochemical, TR-FRET, 1536-well, primary screen (AID 1021);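 also: His-tagged Mcl-1 with europium anti-His antibody binding Bid BH3 peptide; 0% = Mcl-1 plus peptide wells and 100% = peptide-only wells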
Conditions: TR-FRET Mcl-1/Bid-Dy647 peptide binding, at 21.7 µM, stronger effect = higher value

SMILES | inhibition
CCOc1cc(C(=S)N2CCOCC2)ccc1O | 74.5% (active)
COc1ccccc1C(=O)Nc1ccc(OCc2nnc3c4ccccc4c(C)nn23)cc1 | 59.8% (active)
CCc1ccnc(NS(=O)(=O)c2ccc3c(c2)OCCO3)c1 | -5.34%
Cc1ccc(NC(=S)N2CCN(c3ncccn3)CC2)cc1C | 92.2% (active)
CC1CN(S(=O)(=O)c2ccccc2)C(C)CN1S(=O)(=O)c1ccccc1 (stereo unspecified) | -4.73%
CCNC(=O)NC(=O)C(C)OC(=O)C1CCN(S(=O)(=O)c2ccccc2F)CC1 (stereo unspecified) | -21.6%
O=c1cc(CCl)nc2scc(-c3ccccc3)n12 | -18.4%
O=C(CCCl)Nc1ccc(S(=O)(=O)NCc2ccco2)cc1 | -69.5%
CCCCCOc1ccc(CSC2=NCCN2)cc1[N+](=O)[O-] | -26.2%
COc1cccc(NC(=O)C2c3cc(OC)c(OC)cc3C(=O)N(C)C2c2cccnc2)c1 (stereo unspecified) | 84.2% (active)
CC(=O)Nc1cccc(/C(C)=N/NC(=O)c2ccccc2Cl)c1 | -9.47%
Cc1ccc(-c2nc3ccccc3[nH]c2=O)cc1 | -0.25%
Cc1ccccc1-c1nnc(SCC(=O)NCc2ccc3c(c2)OCO3)n1C | -9.98%
O=C(O/N=C(/c1ccccc1)c1ccncc1)c1ccccc1[N+](=O)[O-] | -11.8%
O=C(O)c1ccc(/C=N/Nc2nc(N3CCCCC3)nc(N3CCCCC3)n2)cc1 | 5.5%
Cc1cccc(OCc2ccc(C(=O)Nc3ccc(F)cc3)cc2)c1 | 11%
CN(c1ccccc1)S(=O)(=O)c1ccc(Cl)c(C(=O)OCC(=O)NCc2ccco2)c1 | -33.3%
O=C(O)CSc1nnc(-c2ccc3c(c2)OCO3)n1-c1ccccc1 | -2.66%
COc1ccccc1C1CCN(c2ccc([N+](=O)[O-])cn2)CC1 | -13.5%
CC(=O)Nc1ccc(N2C(=O)C3C4CC(=O)C(c5ccccc54)C3C2=O)cc1 (stereo unspecified) | -11.5%
CCCC/S(C)=N/S(=O)(=O)c1ccc(C)cc1 (stereo unspecified) | 4.25%
Cc1cccn2c(CNCC(C)Oc3cccnc3)c(C(=O)N3CCOCC3)nc12 (stereo unspecified) | -13.2%
COc1ccc(OC)c(C2N(c3ccccn3)C(=O)C3CCCN32)c1 (stereo unspecified) | 51.8% (active)
O=C(O)/C=C/c1cn(Cc2ccccc2)nc1-c1cccs1 | -0.35%

SMILES | inhibition
C/C(=N\Nc1cccc(C(=O)O)c1)c1ccc2c(c1)Nc1ccccc1S2 | 92% (active)
COC(=O)NNC1=CC(=O)CC(C)(C)C1 | -13.6%
Cn1c(SCc2nc3ccccc3s2)nnc1-c1ccc2c(c1)OCO2 | 85.9% (active)
COc1ccc2[nH]c(=S)cc(C)c2c1 | -43.7%
Cc1cc(F)ccc1NC(=O)C(C)n1c2ccccc2c2nc(=O)cc(C)n21 (stereo unspecified) | -4.95%
COc1ccc(C(=O)COC(=O)COc2ccc(C)c(C)c2)cc1 | 11.1%
O=C(Nc1ccccc1)c1ccc2c(c1)OCO2 | 1.56%
CCCCN1CCNC1=S | -29.5%
Cn1c(=O)n(C)c2cc(C(=O)Nc3ccc4c(c3)OCO4)ccc21 | -32.5%
CCOC(=O)C1CCCN(C(=O)COc2ccc(N(C)S(=O)(=O)c3ccc(C)cc3)cc2)C1 (stereo unspecified) | -9.64%
COc1ccc(CN2CCn3ncc(C(=O)Nc4ccc(Cl)cc4Cl)c3C2=O)cc1 | 32%
COc1c(C=O)c(CCN(C)C(=O)c2ccc(F)cc2)cc2c1OCO2 | 0.65%
Cc1nn(-c2ccccc2)c2c1C(c1ccc(F)cc1)C(C#N)=C(N)O2 (stereo unspecified) | -9.94%
COc1ccccc1C1C(C#N)=C(N)Oc2c1c(-c1ccccc1)nn2-c1ccccc1 (stereo unspecified) | 97.3% (active)
Cc1c(/C=N\NC(=O)c2cc3ccccc3o2)c2ccccc2n1C | -24.8%
Cc1nn(-c2ccccc2)c2c1C(c1cccc([N+](=O)[O-])c1)N(c1ccccc1)C(=O)N2 (stereo unspecified) | -12.3%
O=C(CN1CCN(c2ccc(O)cc2)CC1)Nc1cc(S(=O)(=O)N2CCOCC2)ccc1Cl | -49.6%
COCCN(CCOC)c1nc(N)c2c(N)nc3c(c2c1C#N)CC(=O)N3Cc1ccc(Cl)cc1 | 54.2% (active)
O=C(O)CCc1cccnc1 | -29.9%
O=C(CN1CCCCCC1)NCCN1C(=O)S/C(=C\c2ccccc2Cl)C1=O | -7.27%
Cc1cc(NC(=O)c2cccc(N3C(=O)CCC3=O)c2)no1 | -19.2%
CCC(=O)/C=C1\Sc2ccccc2N1CC | -12.9%
COc1cc(CNC2CCCCC2)c(Br)cc1OC1CCCC1 | -29.9%
COc1ccc2nc(NC(=O)c3ccc(Br)s3)sc2c1 | 4.41%

SMILES | inhibition
CC(C)CC(=O)NC(=S)NNC(=O)c1cccc([N+](=O)[O-])c1 | -73.3%
CCN(CC)S(=O)(=O)c1ccc(N2CCCC2)c(NS(=O)(=O)c2cccs2)c1 | -28.4%
CCN(CC)CCCN=C(N)N | -18.1%
Cc1[nH]c2ccccc2c1/C=N\NC(=O)Cn1nnc(-c2ccccc2)n1 | 65.2% (active)
O=C(NC1CC1)C1=C[C@H](c2c[nH]c3ccccc23)C[C@H](OCc2ccc(CO)cc2)O1 | -70.3%
Cc1ccc2nc(-c3cccc(Br)c3)cc(C(=O)Nn3cnnc3)c2c1 | -15.1%
CN1C2CCC1/C(=C\c1ccccc1Cl)C(=O)/C2=C\c1ccccc1Cl | 7.72%
O=C(CN1CCCC1)N1CCN(c2ccccc2)CC1 | -53.9%
Cc1ccc(COc2ccc(C(=O)NN)cc2)cc1 | 67.1% (active)
O=C(Nc1cccnc1)c1cc2cc(Br)ccc2oc1=O | 59.5% (active)
COc1ccc(Cl)cc1C(=O)NCc1cn(C)nc1C | -17.2%
CCOC(=O)c1c(NC(=S)NC(=O)c2ccco2)sc2c1CCCC2 | 61.4% (active)
CCOC(=O)c1c(NC(=O)c2cccs2)sc(C)c1C | -14.7%
Cc1cc(N2CCN(c3ccccc3)CC2)nc(N2CCOCC2)n1 | -98.4%
COC(=O)CN1C(=O)C(O)=C(C(C)=O)C1c1ccc([N+](=O)[O-])cc1 (stereo unspecified) | -31.9%
COC(=O)N/N=C/c1ccc(-c2ccc(Cl)c(Cl)c2)o1 | 15.5%
Cc1nn(Cc2ccccc2)c2c1C(c1ccccc1)C(C#N)=C(N)O2 (stereo unspecified) | -17.5%
CCOC(=O)N1CCN(Cc2nc(Cc3cccc(C(F)(F)F)c3)no2)CC1 | -53%
NCC(=O)c1cccc2ccc[n+]([O-])c12 | -13.8%
CCS(=O)(=O)c1ccc2oc(SCC(=O)N3c4ccccc4CC3C)nc2c1 (stereo unspecified) | -1.51%
O=c1cc(C(F)(F)F)[nH]c(=O)n1C1CCCCC1 | -10.9%
CCC(=O)Nc1cccc(C2=NOC3(C2)C[C@@H](C(N)=O)N(C(=O)c2cc([N+](=O)[O-])cc([N+](=O)[O-])c2C)C3)c1 (stereo partly specified) | -35.2%
NS(=O)(=O)c1cccc(NC(=O)COC(=O)/C=C/c2ccco2)c1 | -10.4%
Cc1ccc2c(c1)C1CN(C)CCC1N2C(=S)Nc1ccc(OC(F)F)cc1 (stereo unspecified) | -15.3%

SMILES | inhibition
CCOC(=O)C(NC(=O)CC(C)C)(Nc1sc2c(c1C(N)=O)CCCC2)C(F)(F)F (stereo unspecified) | -1.21%
CCOc1cc2c(cc1OCC)C(C(=O)O)C(c1ccc(OC)c(O)c1)N(C)C2=O (stereo unspecified) | -21.7%
COc1ccc(N2C(=O)C3CCCN3C2c2cccc(OC)c2)cc1 (stereo unspecified) | -26.8%
Brc1ccc(CSc2ccc(-c3ccco3)nn2)cc1 | -15.8%
CCOC(=O)CNC(=O)CSc1nnc(-c2cccc(OC)c2)n1CC | -3.85%
CCN(CC)c1ccc(NC(=O)C2CCC(CNc3c(N4CCCC4)c(=O)c3=O)CC2)c(C)c1 (stereo unspecified) | -70.9%
Cc1cccn2c(CN(C)C3CCCc4ccccc43)c(C(=O)N3CCOCC3)nc12 (stereo unspecified) | 54.6% (active)
CC1=CC=CN2C1=NC(=O)CC2(C)C(=O)N(CC(=O)NC1CCCC1)c1ccccc1C (stereo unspecified) | 50.7% (active)
COc1ccc(N2C(=O)C3CCCN3C2c2cc(OC)c(OC)cc2OC)cc1 (stereo unspecified) | -12.4%
CC(C)C(=O)N1CCC2(CC1)Oc1ccc(F)cc1C(=O)C21CC(c2ccccc2)=NO1 (stereo unspecified) | -8.72%
Fc1ccc(NC(=S)N2CCc3[nH]c4ccccc4c3C2)cc1 | -6.12%
CCOC(=O)/C(C#N)=C/c1cn(CCC(=O)O)nc1-c1ccc(Br)cc1 | 39.2%
COc1ccc(C(=O)OCC(=O)NCC2CCCO2)cc1[N+](=O)[O-] (stereo unspecified) | -15.9%
O=C1[C@@H]2C(c3cccnc3)=NO[C@@H]2C(=O)N1c1ccc(Cl)cc1Cl | -19.8%
O=C(Cn1nnc(-c2ccccc2)n1)NCc1ccccc1 | -1.82%
CN(NC(=O)C1CC(=O)N(c2ccccc2)C1)C1=NS(=O)(=O)c2ccccc21 (stereo unspecified) | -8.25%
CCOc1ccc(NC(=O)c2cc(C)nc3ccccc23)cc1 | -4.96%
CCCCN1Cc2c(nc3cc(-c4ccccc4)[nH]n3c2=O)C1=O | -37.8%
c1ccc(CSc2nnc(-c3ccco3)c(-c3ccco3)n2)cc1 | 91.7% (active)
Cc1cc(/C=C2/C(=N)N3C(=NC2=O)SN=C3S(C)(=O)=O)c(C)n1-c1ccccc1 | -35.9%
C#CCOCCOCCOCCNc1nc(N2CCN(C(=O)[C@H](Cc3ccc(O)cc3)n3cc(C(N)CC(C)C)nn3)CC2)nc(N2CCN(C(=O)[C@H](CCC(=O)O)n3cc(C(N)[C@H](C)CC)nn3)CC2)n1 (stereo partly specified) | 2.45%
CC(NC(=O)COC(=O)c1ccc2c(c1)OCO2)c1ccccc1 (stereo unspecified) | -4.79%
COc1ccc(CNC2CCCCC2)cc1 | 64.1% (active)
O=C(C[n+]1ccc2c(c1)nnn2-c1ccccc1)c1ccc(Cl)cc1 | -1.27%
